{"source": "PubChem BioAssay AID1530", "about": "(NMMLSC, 2009)", "note": "Hit rate of the full screen: of about 290,000 compounds, about 1,000 (0.34%) were called active. Rule as the data show it: active = percent response above about 24% (passing the limit was not always enough); inactive = the rest. This excerpt belongs to a sample that is enriched for actives.", "data": [{"tested_on": "MEKK2 (MAP3K2) mutant PB1 domain binding to MEK5, human", "experiment": "MEK5 binding signal on mutant MEKK2 PB1, primary screen, biochemical, multiplex bead flow cytometry, Alexa488-MEK5 (AID 1530)", "conditions": "at 10 µM, active compounds read high", "values": [{"smiles": "CC(C)(c1ccccc1)c1ccc(OCCN)cc1", "percent response": "0% (inactive)"}, {"smiles": "O=C(NCCCN1CCCCCC1)c1ccc(N2CCCC2=O)cc1", "percent response": "31% (active)"}, {"smiles": "Cc1ccc(CNC(=O)c2ccc3c(c2)S(=O)(=O)c2ccccc2C3=O)cc1", "percent response": "6% (inactive)"}, {"smiles": "CCCc1nnc(SCC(=O)N2C(C)CCCC2C)n1CC", "note": "(configuration not stated)", "percent response": "1490% (active)"}, {"smiles": "CC1CCN(CC(=O)Nc2nccs2)CC1", "percent response": "3% (inactive)"}, {"smiles": "Nc1ccc2nn(-c3ccc(Cl)cc3)nc2c1", "percent response": "-4% (inactive)"}, {"smiles": "Cc1cccc(-c2nc3ccc(C(=O)NCCN4CCN(C)CC4)cc3nc2-c2cccc(C)c2)c1", "percent response": "34% (active)"}, {"smiles": "Cc1ccc2c(c1)C1CN(C)CCC1N2S(=O)(=O)c1ccc(Oc2ccc([N+](=O)[O-])cc2)cc1", "note": "(configuration not stated)", "percent response": "63% (active)"}, {"smiles": "O=C(Nc1cccnc1)c1ccc(Cl)cc1[N+](=O)[O-]", "percent response": "2% (inactive)"}, {"smiles": "O=C(CC1SCCNC1=O)Nc1ccc(Cl)c(Cl)c1", "note": "(configuration not stated)", "percent response": "174% (active)"}, {"smiles": "COc1cc(NC(=O)CSc2nnc3ccc(-c4ccncc4)nn23)cc(OC)c1", "percent response": "0% (inactive)"}, {"smiles": "O=C(CSc1ccc(-c2ccc(Br)cc2)nn1)NCC1CCCO1", "note": "(configuration not stated)", "percent response": "6% (inactive)"}, {"smiles": "COc1cccc(C2CC(c3cccs3)=NN2C(=O)CSC2=NCCS2)c1OC", "note": "(configuration not stated)", "percent response": "5% (inactive)"}, {"smiles": "CNc1nc2c(C)cccn2c(=O)c1C=Nc1ccc(OC)cc1", "percent response": "0% (inactive)"}, {"smiles": "COc1ccccc1CCNC(=O)CSc1nnc2ccc(-c3cccnc3)nn12", "percent response": "6% (inactive)"}, {"smiles": "Cc1cccc(S(=O)(=O)N2CN(CC3CCCO3)c3nc4ccccc4nc32)c1", "note": "(configuration not stated)", "percent response": "1% (inactive)"}, {"smiles": "CN1CCN(c2nc(Nc3ccc(O)cc3)nc3ccccc23)CC1", "percent response": "2% (inactive)"}, {"smiles": "Cc1c(NC(=O)c2cc(-c3ccc(Br)cc3)on2)c(=O)n(-c2ccccc2)n1C", "percent response": "4% (inactive)"}, {"smiles": "CCCOc1ccc(CNC(=O)C2CCN(c3nn4c(=O)cc(C)nc4s3)CC2)cc1", "percent response": "11% (inactive)"}, {"smiles": "CCOc1ccc(Br)cc1CSC(=N)N", "percent response": "-1% (inactive)"}, {"smiles": "CCOc1ccc(C(=O)NCCCN2CCCC2=O)cc1", "percent response": "8% (inactive)"}, {"smiles": "CN(Cc1ccccn1)Cc1nc(-c2ccc(Cl)cc2)no1", "percent response": "-10% (inactive)"}, {"smiles": "Cc1ccc2c(C)c(C(=O)N(C)Cc3ccncn3)oc2c1C", "percent response": "0% (inactive)"}, {"smiles": "Cc1cccn2c(=O)c(/C=C3\\SC(=S)N(CC(C)C)C3=O)c(NCCCOC(C)C)nc12", "percent response": "97% (active)"}, {"smiles": "COC(=O)Nc1ccc(S(=O)(=O)Nc2cc(OC)nc(OC)n2)cc1", "percent response": "7% (inactive)"}, {"smiles": "O=C(CCCN1C(=O)/C(=C\\c2ccco2)SC1=S)Nc1cccc2ccccc12", "percent response": "-3% (inactive)"}, {"smiles": "O=C(CSc1nnc(SCc2ccc(Cl)cc2)s1)N/N=C/c1ccccc1Cl", "percent response": "20% (inactive)"}, {"smiles": "COc1ccc(CCN2C(=O)C(C)=C(C)C2=O)cc1OC", "percent response": "1% (inactive)"}, {"smiles": "CCCNC(=O)c1ccc(Cl)c(Cl)c1", "percent response": "-1% (inactive)"}, {"smiles": "CC(C)OCCCNC(=O)C1CC(=O)N(C2CCCCCCC2)C1", "note": "(configuration not stated)", "percent response": "10% (inactive)"}, {"smiles": "CCOc1ccccc1NC(=O)Cn1ncc2ccc([N+](=O)[O-])cc21", "percent response": "3% (inactive)"}, {"smiles": "CC1CCC(NC(=O)c2ccc(N3CCCC3=O)cc2)CC1", "note": "(configuration not stated)", "percent response": "6% (inactive)"}, {"smiles": "O=C(CN1CCN(C(=O)c2ccco2)CC1)Nc1ccc(Cl)c(C(F)(F)F)c1", "percent response": "24% (active)"}, {"smiles": "Nc1nc(Nc2ccccc2)nc(NCCO)c1[N+](=O)[O-]", "percent response": "-1% (inactive)"}, {"smiles": "O=C(c1ccco1)N1CCN(Cc2cccc(C(F)(F)F)c2)CC1", "percent response": "5% (inactive)"}, {"smiles": "CCOC(=O)C1C(c2ccc(O)cc2)NC(=O)NC1(O)C(F)(F)F", "note": "(configuration not stated)", "percent response": "20% (inactive)"}, {"smiles": "CSc1ccc(/C=N/N2CCN(Cc3ccccc3Cl)CC2)cc1", "percent response": "-5% (inactive)"}, {"smiles": "CCn1cc(CN2CCC(C(=O)Nc3cccc(-c4cccc(Cl)c4)c3)CC2)c(C)n1", "percent response": "35% (active)"}, {"smiles": "CCOc1ccccc1OCCCNCc1ccccc1", "percent response": "1% (inactive)"}, {"smiles": "COc1ccc(S(=O)(=O)/N=C2\\C=C(NS(=O)(=O)c3ccccc3)C(=O)c3ccccc32)cc1", "percent response": "-2% (inactive)"}, {"smiles": "COc1cc(CNCc2ccc(OC)c3ccccc23)cc(OC)c1OC", "percent response": "6% (inactive)"}, {"smiles": "CC(C)CC(=O)c1c[nH]c(C(=O)NCc2ccccc2)c1", "percent response": "10% (inactive)"}, {"smiles": "O=C(CCN1C(=O)c2ccccc2C1=O)NCCN1CCOCC1", "percent response": "-3% (inactive)"}, {"smiles": "CCc1ccc2nc(N(CCCN(C)C)C(=O)c3ccc4c(c3)OCCO4)sc2c1", "percent response": "3% (inactive)"}, {"smiles": "O=C(CC1NCCNC1=O)Nc1cc(Cl)cc(Cl)c1", "note": "(configuration not stated)", "percent response": "2% (inactive)"}, {"smiles": "O=C(Nc1cccnc1)c1cc(Cl)ccc1Cl", "percent response": "28% (active)"}, {"smiles": "Cn1c(=O)c2cc(S(=O)(=O)NCCC(=O)Nc3ccc(F)cc3F)ccc2n(C)c1=O", "percent response": "-8% (inactive)"}, {"smiles": "Cc1cccc(Nc2nc(NCCO)nc(N3CCCC3)n2)c1", "percent response": "4% (inactive)"}, {"smiles": "Cc1ccc2c(c1)N(CC(=O)N(Cc1ccccn1)Cc1ccco1)C(=O)C(C(C)C)O2", "note": "(configuration not stated)", "percent response": "3% (inactive)"}, {"smiles": "CN1C(=O)/C(=C/c2ccc(C(=O)NC3CCCC3)cc2)Oc2ccccc21", "percent response": "2% (inactive)"}, {"smiles": "Cc1cc(NC(=O)c2cnn3cccnc23)n(-c2ccccc2)n1", "percent response": "5% (inactive)"}, {"smiles": "c1ccc2c(CSCc3nc4ccccc4[nH]3)cccc2c1", "percent response": "1% (inactive)"}, {"smiles": "O=C(Nc1cccc(-c2cccc(Cl)c2)c1)C1CCN(C2CCC2)CC1", "percent response": "14% (inactive)"}, {"smiles": "CNC(C)C#Cc1ccc2sc3cc(OC)c(OC)cc3c(=O)c2c1", "note": "(configuration not stated)", "percent response": "13% (inactive)"}, {"smiles": "O=C(CCCN1C(=O)/C(=C/c2ccco2)SC1=S)Nc1ccccc1", "percent response": "0% (inactive)"}, {"smiles": "CCC(C)[C@H]1COCCS(=O)(=O)N1Cc1ccc(C)cc1", "note": "(some centres not stated)", "percent response": "-5% (inactive)"}, {"smiles": "Cc1c(CCOC(=O)CC23CC4CC(CC(C)(C4)C2)C3)sc[n+]1Cc1ccc([N+](=O)[O-])cc1", "percent response": "54% (active)"}, {"smiles": "COc1cc2c(cc1OC)C(C)N(S(=O)(=O)c1cnc(Cl)c(Cl)c1)CC2", "note": "(configuration not stated)", "percent response": "10% (inactive)"}, {"smiles": "CCOC(=O)C1=C(CN2CCc3ccccc32)NC(=O)NC1c1cc(C)ccc1C", "note": "(configuration not stated)", "percent response": "5% (inactive)"}, {"smiles": "COc1ccc(CCNC(=O)CSc2nnc3ccc(-c4ccncc4)nn23)cc1", "percent response": "146% (active)"}, {"smiles": "CN(C)CCCN(C(=O)c1ccc(S(=O)(=O)N2CCCCCC2)cc1)c1nc2ccc(Br)cc2s1", "percent response": "61% (active)"}, {"smiles": "Cc1ccc(NC(=O)C/C(N)=N/O)cc1Cl", "percent response": "1% (inactive)"}, {"smiles": "COc1ccc(Cn2c(=S)[nH]c3cc(C(=O)N4CCCCC4)ccc3c2=O)cc1", "percent response": "-5% (inactive)"}, {"smiles": "Cc1ccc([N+](=O)[O-])c(OCCCNCC(C)O)c1", "note": "(configuration not stated)", "percent response": "7% (inactive)"}, {"smiles": "O=C(CN1CCN(C(=O)c2ccco2)CC1)Nc1ccc2c(c1)OCO2", "percent response": "7% (inactive)"}, {"smiles": "CC(=O)Nc1ccc(-c2nc3ccccc3o2)cc1", "percent response": "28% (active)"}, {"smiles": "CCN1CCN(c2ccc(S(=O)(=O)N3CCCCC3)cc2NC(=O)Cc2c(Cl)cccc2Cl)CC1", "percent response": "24% (active)"}, {"smiles": "COc1ccc(NC(=O)CCNS(=O)(=O)c2ccc3c(c2)c(=O)n(C)c(=O)n3C)cc1OC", "percent response": "56% (active)"}, {"smiles": "CN(C)CC(O)COc1ccc(C(C)(C)c2ccc(OCC(O)CN(C)C)cc2)cc1", "note": "(configuration not stated)", "percent response": "33% (active)"}, {"smiles": "Cc1ccc(S(=O)(=O)c2c[nH]c3ccc(C)cc3c2=O)cc1", "percent response": "3% (inactive)"}, {"smiles": "O=C(N/N=C/c1cccc(O)c1)c1cc2c(ccc3ccccc32)o1", "percent response": "0% (inactive)"}, {"smiles": "Nc1nonc1-n1nnc(C(=O)N/N=C/c2cc(Br)ccc2O)c1CSC1=NCCS1", "percent response": "8% (inactive)"}, {"smiles": "CCOc1ccc(N(CC)S(=O)(=O)c2cccc3nsnc23)cc1", "percent response": "2% (inactive)"}, {"smiles": "O=C(NC1CCN(S(=O)(=O)c2ccc(F)cc2)CC1)c1ccccc1", "percent response": "4% (inactive)"}, {"smiles": "CC(NS(=O)(=O)c1ccc(Br)cc1)C(=O)NCC1CCCO1", "note": "(configuration not stated)", "percent response": "4% (inactive)"}, {"smiles": "Cc1ccc2c(C)c(C(=O)N3CCN(c4ccncc4)CC3)oc2c1C", "percent response": "30% (active)"}, {"smiles": "N=C(N)SCc1cccc2ccccc12", "percent response": "91% (active)"}, {"smiles": "Cc1ccc(C(NC(=O)N2CCCC2)C(Cl)(Cl)Cl)cc1F", "note": "(configuration not stated)", "percent response": "-1% (inactive)"}, {"smiles": "Cc1cc(C)n(CC(O)COc2ccc(C(C)(C)C)cc2)n1", "note": "(configuration not stated)", "percent response": "-1% (inactive)"}, {"smiles": "COc1cccc(OCCCN2CCCCCC2)c1", "percent response": "-3% (inactive)"}, {"smiles": "CCn1cc(CN2CCC(C(=O)Nc3cccc(-c4cccc(Cl)c4)c3)CC2)cn1", "percent response": "21% (inactive)"}, {"smiles": "CCCn1c(=N)n(CC(=O)c2ccc(Cl)c(Cl)c2)c2ccccc21", "percent response": "29% (active)"}, {"smiles": "O=C(Nc1cccnc1)c1cc([N+](=O)[O-])ccc1Cl", "percent response": "6% (inactive)"}, {"smiles": "Cc1ccc2c(c1)C1CN(C)CCC1N2C(=S)Nc1ccc(OC(F)F)cc1", "note": "(configuration not stated)", "percent response": "5% (inactive)"}, {"smiles": "CCc1nnc(NC(=O)CSCc2cc(=O)n3cc(C)sc3n2)s1", "percent response": "4% (inactive)"}, {"smiles": "CN(C)CCCNC(=S)N1CCN(c2nc(-c3ccccc3)cs2)CC1", "percent response": "25% (active)"}, {"smiles": "COC(=O)c1ccc(CNC(=O)C2CCC(=O)N(Cc3cccc(F)c3)C2)cc1", "note": "(configuration not stated)", "percent response": "4% (inactive)"}, {"smiles": "COc1cccc2sc(N(CCCN(C)C)C(=O)CCS(=O)(=O)c3ccccc3)nc12", "percent response": "6% (inactive)"}, {"smiles": "O=C(NC1=NCCS1)[C@H](Cc1ccccc1)N1C(=O)c2ccccc2C1=O", "percent response": "0% (inactive)"}, {"smiles": "CCOC(=O)CC1C(=O)NCCN1c1nc2c(C)cccn2c(=O)c1/C=C1\\SC(=S)N(C(C)CC)C1=O", "note": "(configuration not stated)", "percent response": "-23% (inactive)"}, {"smiles": "COCCCNC(=O)/C(C#N)=C/c1c(N2CCCCCC2)nc2ccccn2c1=O", "percent response": "5% (inactive)"}, {"smiles": "COc1ccc(C2NC(=O)C(=O)/C2=C(\\O)c2ccc(Cl)cc2)cc1OC", "note": "(configuration not stated)", "percent response": "5% (inactive)"}, {"smiles": "COc1ccc(CC(=O)Nc2cc(S(=O)(=O)N3CCCCC3)ccc2N2CCN(C)CC2)cc1", "percent response": "-1% (inactive)"}, {"smiles": "O=C1N[C@H](Cc2ccccc2)C(=O)N[C@H]1Cc1cn(S(=O)(=O)c2ccccc2)c2ccccc12", "percent response": "2% (inactive)"}, {"smiles": "COc1cccc2sc(N(CCCN(C)C)C(=O)C(c3ccccc3)c3ccccc3)nc12", "percent response": "22% (inactive)"}, {"smiles": "Cc1ccc(NC(=O)CCNS(=O)(=O)c2ccc3c(c2)oc(=O)n3C)cc1C", "percent response": "3% (inactive)"}, {"smiles": "O=C(NCCc1ccc(Cl)cc1)C1CC(=O)N(C2CCCCC2)C1", "note": "(configuration not stated)", "percent response": "-5% (inactive)"}]}]}
